Results reported in article PMC10163288.
Only a sample is shown. The hit rate among all sequences tested is not known here.

B1: il2ra_site2_2erj_sap_22_mot_HHH_b2_08130_000000073_0001_1_17_H_._HHH_b1_02674_0001_0000300003_0000001_0_0001 (protein)
chain: SSSSDVEELLEEIEELLRRGDREEAERLLHEAAELAFERNDFELFTEVVEVAHEIDRLRVSSSSS
B2: il2ra_site2_3nfp_normal_mot_HHH_b1_01086_000000225_0001_20_36_H_._HHH_b1_01202_0001_0000300006_0000001_0_af2pred_0001_af2pred_swapped (protein)
chain: SSSSDHERFALRAALLEIEVAIEAGDEKKVEKLIERLEILIKRLNDEEMEELLRKLKEELSSSSS
B3: il2ra_site2_3nfp_normal_mot_HHH_b1_00660_af2_000000090_0001_40_57_H_._HHH_b1_07775_af2_0001_0000100002_0000001_1 (protein)
chain: SSSSDEELEEEVEKLLEEAKKIEDKFEAFALVLRAREIAERLGDEELKQLVARVALEIYESSSSS
B4: il2ra_site1_3nfp_normal_mot_eb5a5eebac1e5153f932cc6c3f4b2787_0001_af2_000000065_0001_18_33_H_._31bff7180b20e3ed47766ceefd9934be_0001_af2_0001_0000200025_0000001 … (protein)
chain: DEEKELAELIAEAVEKNDPELLEEVVQELLKKLGDPKEASRLFEELLRKAGLSPEEIYLAMELVV
B5: il2ra_site2_2erj_normal_mot_HHH_b1_04373_af2_000000118_0001_18_33_H_._HHH_b1_02368_af2_0001_0000200015_0000001_0 (protein)
chain: SSSSDEELREEVEELLERAREAYEEGDLELVYELAVEAAHFAARNQDEELLELILEVVERLSSSS
B6: il2ra_site1_1z92_normal_mot_HHH_b1_03515_000000289_0001_1_19_H_._HHH_b2_07175_0001_0000100001_0000001_0 (protein)
chain: SSSSDRLERAAEIIVRVAVEANGLSEEQEKELEELARELVERGLDPLEIIKLLDRLAAELSSSSS
B7: il2ra_site2_2erj_sap_28_mot_HHH_b1_06697_000000025_0001_41_54_H_._HHH_b1_07674_0001_0001200015_0000001_1_0001 (protein)
chain: SSSSSDVKEAYEEIAELLARAAHIKDPEEVRKLLEEAERLAEENNDPFARKYVEFARRDFSSSSS
B8: il2ra_site1_1z92_normal_mot_HHH_b2_01902_af2_000000252_0001_25_40_H_._HHH_b1_06549_af2_0001_0000100014_0000001_0_af2pred_dldesign_0_af2pred (protein)
chain: SSSSSPLERAARQYVDAIKEIAGLSDEQYAELLAEAERLAAAGVPVRDIAKALDKRAAELLSSSS
B9: il2ra_site2_3nfp_normal_mot_HHH_b2_00429_000000100_0001_21_37_H_._HHH_b1_08311_0001_0000300035_0000001_0 (protein)
chain: SSSSDEEVERLIEEAEELLRNGNPEEAKRVISRATDLAYEAGDHRLFALLVDLVAVVAHLLSSSS
B10: il2ra_site2_3nfp_normal_mot_HHH_b2_04451_000000238_0001_21_37_H_._HHH_b2_06904_0001_0000300014_0000001_0 (protein)
chain: SSSSSSDEEEIEELLELVEKIDDQLERLQVLLEASKLAAELGDEELAREVLRLFAEIQSSSSSSS
B11: il2ra_site1_3nfp_normal_mot_0eddeacbb14b769e73e254714f31e2f9_0001_af2_000000052_0001_37_51_H_._HHH_b1_00975_af2_0002_0000100004_0000001_0 (protein)
chain: SSSSSDEEELRERVEELLEEAKHVSEEEASRLIEEAYRLVQENGNQELADLIYRVMREMISSSSS
B12: il2ra_site2_3nfp_sap_4_mot_HHH_b2_00168_000000180_0001_1_21_H_._HHH_b2_05578_af2_0001_0000500013_0000001_0_0001 (protein)
chain: SSSSDDVEEYLRAALALAREAIKQGDEELAEKILEMIRKAAEDAKDEEALEEAEELLKLVGSSSS
B13: il2ra_site2_3nfp_normal_mot_HHH_b2_06150_000000217_0001_39_53_H_._HHH_b1_03322_0001_0000100005_0000001_0 (protein)
chain: SSSSDIEERIEELLEEAKELIENGDPERAQEVLQEATHLAYEIRNSELFMRVAELLYLLRSSSSS
B14: il2ra_site1_3nfp_sap_8_mot_HHH_b1_04221_000000040_0001_40_56_H_._16d56542c9725820401ab7c11c235cbe_0001_0001_0000300014_0000001_0_0001 (protein)
chain: SSSSNEAAREATELMREIRRLLKEGNPEEARKLLEELEELAERNNDPVLKWLVRQFEESINSSSS
B15: il2ra_site1_1z92_sap_8_mot_a31c9f16200a66e5ad31ddff700483a3_0001_1_000000069_0001_19_32_H_._HHH_b1_08052_0001_0000300018_0000001_0_0001_af2pred_0001_af2pred (protein)
chain: SSSSEESLRRLAERLVEDAAKLADLSEEQKEELEELAEELIKRGVDPHEIAKELERLADELSSSS
B16: il2ra_site2_3nfp_normal_mot_HHH_b2_00429_000000100_0001_21_37_H_._HHH_b2_03374_0001_0000300044_0000001_0_af2pred_0001_1_af2pred_swapped (protein)
chain: SSSSNHEEFALRAALISLKLAVEAGNEELVRRLYEDAERAAKNANDPEVLEELERVFEEFHSSSS
B17: il2ra_site2_2erj_sap_17_mot_HHH_b2_05720_000000165_0001_1_18_H_._HHH_b2_07625_af2_0001_0000700024_0000001_0_0001 (protein)
chain: SSSSSDEEEREAERITEEIEERIDDPEERLREFFRVAVELLREGDPRTAHILLRLAQEGSSSSSS
B18: il2ra_site2_2erj_sap_24_mot_4428453eb85d3cbdb794fa6b82d21c19_0001_000000044_0001_14_30_H_._HHH_b2_00328_0001_0000300019_0000001_0_0001 (protein)
chain: SSSSDELHRLYELANEILHALSRGDEELVEELLEELEKLAEEADSRVAKENVEALRKHLDSSSSS
B19: il2ra_site1_2b5i_normal_mot_f5ff40796168375b462bec8614a1db4a_0001_1_000000138_0001_53_65_H_._HHH_b1_04161_0001_0000400021_0000001_0_af2pred_dldesign_0_af2pred (protein)
chain: SSSSSLRELVEEIIAEVKRLVAEGKLEEARKLAILALRLARKAEDPELVARVEALLETLESSSSS
B20: il2ra_site2_3nfp_normal_mot_HHH_b2_06150_000000217_0001_39_53_H_._HHH_b2_05434_af2_0001_0000100005_0000001_0 (protein)
chain: SSSSDEEEVEKLLKKAEELRERGNPEEARKLLREATQIAYERRDSELFFLVAEVLFEVLLSSSSS
B21: il2ra_site1_1z92_normal_mot_HHH_b2_00827_000000099_0001_20_37_H_._HHH_eva_0327_af2_0001_0000100007_0000001_0 (protein)
chain: SSEEELEELVEKIREVAEEKGDERLRRALERARFVLRELELGANSERAREIAEEAIKALYKTVVS
B22: il2ra_site1_3nfp_normal_mot_HHH_b1_04049_af2_000000244_0001_42_55_H_._HHH_b1_01786_0001_0000400012_0000001_0_af2pred_0001_af2pred (protein)
chain: SSSSDDKKRIQKLLREIMRLSKEGDEEEAEKLLEEVEELAREAGDPVAELLVELLKKILNSSSSS
B23: il2ra_site1_1z92_normal_mot_1581cc1c700002558836ca695aafbf97_0001_1_af2_000000099_0001_17_32_H_._HHH_b2_05050_0001_0000200017_0000001_0_af2pred_0001_af2pred (protein)
chain: SSSSDEEVERLVEELVEEFNLSEEEEKELRRIARSAEELGADPELVKKALEHFVEFLKRKGSSSS
B24: il2ra_site1_1z92_normal_mot_HHH_b1_04604_af2_000000029_0001_42_56_H_._HHH_b2_03915_0001_0000100005_0000001_0_af2pred_0001_af2pred (protein)
chain: SSSSDAELAAEADELLAEGNPEKVEEVLEEIRRAAEERDSRRLKEILENLEEELRELEEESSSSS
B25: il2ra_site1_2b5i_sap_12_mot_HHH_b2_04463_af2_000000056_0001_43_55_H_._HHH_b2_02114_af2_0001_0000100003_0000001_1_0001 (protein)
chain: SSSSNEAAREARELMEKLDEAFRRGDEELLEELLEEIEEFLKEQDDKFLRLAMEQVREELSSSSS
B26: il2ra_site2_3nfp_normal_mot_HHH_b1_03557_000000106_0001_41_55_H_._HHH_b2_00561_0001_0000400025_0000001_0_af2pred_0001_1_af2pred_swapped (protein)
chain: SSSSSDEEREEVEELLEEAEHIEDEREVFIVLVEAFFLALELRDPELERLVREFLKEFRSSSSSS
B27: il2ra_site1_1z92_normal_mot_HHH_b1_03515_000000289_0001_1_19_H_._HHH_b1_01554_af2_0001_0000200013_0000001_0 (protein)
chain: SSSSSSEHAARAIVKVLVRVARLSEEQEKELQELAEELVKRGYSLLEIIKILDRVAVELSSSSSS
B28: il2ra_site2_2erj_sap_27_mot_HHH_b1_06697_000000025_0001_41_54_H_._HHH_b2_06097_0001_0000200013_0000001_0_0001 (protein)
chain: SSSSDKLRELYKLAVELMRLVAEGDEERFEEVAEEVRKLVEELDSRTAREILEALERKIKSSSSS
B29: il2ra_site2_3nfp_sap_22_mot_ems_3hM_1278_af2_000000151_0001_43_60_H_._HHH_b2_04893_0001_0000100005_0000001_0_0001 (protein)
chain: SSSSSEELEELIEQARELLEEGDKYEAAQVVLRASRLALELNDPEAARRILELFEEIQRTSSSSS
B30: il2ra_site2_3nfp_sap_18_mot_7f6a3539c8daa08639e4cdbcc6f77908_0001_af2_000000032_0001_16_31_H_._HHH_b1_04314_af2_0001_0000300027_0000001_0_0001 (protein)
chain: SSSSDKSEEYLRIALELLEEAIKAGDEEAARSHLEVAKAAAESHNDEEVEERLEELEELLSSSSS
B31: il2ra_site2_2erj_sap_12_mot_HHH_b1_05666_000000037_0001_42_55_H_._HHH_b2_06677_0001_0000400020_0000001_0_0001 (protein)
chain: SSSSDERLHELYKLANELLRLEFEGDEERIEELLQRVRELAEELKSDAARELVERVEKKLSSSSS
B32: il2ra_site1_1z92_normal_mot_HHH_b2_05027_000000150_0001_42_56_H_._HHH_b2_03014_0001_0000400026_0000001_0 (protein)
chain: SSSSSSSEEWLEELVELVIKRSDDPEEQEELRRLLEELREEGDPELWLELAQLLIEIASSSSSSS
B33: il2ra_site1_3nfp_sap_17_mot_HHH_b1_06312_000000077_0001_1_18_H_._HHH_b1_02603_af2_0001_0000500014_0000001_0_0001_af2pred_0001_af2pred_1 (protein)
chain: SSSSDVEEFLEEIKEELREALEKGDARLAARIFKEASKKLREKGNPELAEELYEFLRKLISSSSS
B34: il2ra_site2_2erj_sap_25_mot_HHH_b1_02841_000000060_0001_43_57_H_._HHH_b1_02445_af2_0001_0000300014_0000001_0_0001 (protein)
chain: SSSSDTEERVEEVLEEARKAYEEGDLHEVYRLAVEAMRIASENNDQEALELVLRFIEELSSSSSS
B35: il2ra_site1_2b5i_sap_8_mot_HHH_b1_04517_000000040_0001_39_52_H_._HHH_b2_05314_0001_0000400027_0000001_0_0001_af2pred_dldesign_0_af2pred (protein)
chain: SSSDPKALAETAAAIVEELEEKYNLNLEQSAVLERLAVELVWKGVSPEEIRRRLEALAKELSSSS
B36: il2ra_site1_1z92_normal_mot_01209686ea234b34325f918445e6eade_0001_af2_000000154_0001_18_33_H_._HHH_b1_01021_0001_0000100004_0000001_0_af2pred_0001_1_af2pred_swa … (protein)
chain: SSSSSDELEEFIEELVKELGLDEEAKETLERLLEKLQEQGVSERAIRRALERMARRMRGSSSSSS
B37: il2ra_site2_3nfp_sap_11_mot_HHH_b1_00882_af2_000000293_0001_1_18_H_._HHH_b1_01194_af2_0001_0000300012_0000001_0_0001 (protein)
chain: SSSSSSSLYELLQEAVEAAKNGNPEEAKEILEQALEEAREAGDEEAEHFIEWFIKAVRSSSSSSS

target: il2ra, P01589; assay: yeast display titration
Sequence (P01589 whole entry): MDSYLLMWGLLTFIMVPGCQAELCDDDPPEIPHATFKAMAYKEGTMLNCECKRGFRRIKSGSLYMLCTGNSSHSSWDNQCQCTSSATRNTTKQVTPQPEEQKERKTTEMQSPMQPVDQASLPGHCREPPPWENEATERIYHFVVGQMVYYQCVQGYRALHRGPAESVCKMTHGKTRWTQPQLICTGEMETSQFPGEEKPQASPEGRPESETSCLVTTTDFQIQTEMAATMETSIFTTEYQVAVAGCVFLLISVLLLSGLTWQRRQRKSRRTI

Apparent Kd, inactive:
B1 no binding seen
B2 no binding seen
B3 no binding seen
B4 no binding seen
B5 no binding seen
B6 no binding seen
B7 no binding seen
B8 no binding seen
B9 no binding seen
B10 no binding seen
B11 no binding seen
B12 no binding seen
B13 no binding seen
B14 no binding seen
B15 no binding seen
B16 no binding seen
B17 no binding seen
B18 no binding seen
B19 no binding seen
B20 no binding seen
B21 no binding seen
B22 no binding seen
B23 no binding seen
B24 no binding seen
B25 no binding seen
B26 no binding seen
B27 no binding seen
B28 no binding seen
B29 no binding seen
B30 no binding seen
B31 no binding seen
B32 no binding seen
B33 no binding seen
B34 no binding seen
B35 no binding seen
B36 no binding seen
B37 no binding seen
